This passage reports AC50 and outcome results from PubChem BioAssay (EPA / NIEHS).

Results filed as inconclusive are left out. Activity calls are given as the source filed them. The calls were made as follows, unless noted: active = hit-call score of the fitted dose curve at least 0.9, where 1 is the maximum; inactive = score below 0.9.

One may read the AC50 as the concentration at which the activity in the assay is half-maximal.

The target of test [1] is human Retinoid X Receptor beta (RXRb), RXRB (gene 6257) (UniProt P28702). Description: ATG_RXRb_TRANS: Attagene TRANS-FACTORIAL HepG2 Assay for human Retinoid X Receptor beta (RXRb) (AID 2283013; active = hit-call score of the fitted dose curve at least 0.9, where 1 is the maximum). Summed up:
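After a 24 h incubation with test chemical, transfected HepG2 cells carrying NR-Gal4 fusions and GAL4-UAS reporter transcription units yield RNA whose reporter cDNA is FAM-labelled, HpaI-cut and sized by capillary electrophoresis; increases over DMSO are scored.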

Test [2] addresses human Thyroid Receptor alpha (THRa1), THRA (gene 7067) (UniProt P10827). Description: ATG_THRa1_TRANS: Attagene TRANS-FACTORIAL HepG2 Assay for human Thyroid Receptor alpha (THRa1) (AID 2283014; active = hit-call score of the fitted dose curve at least 0.9, where 1 is the maximum). A digest of the protocol:
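HepG2 cells transiently transfected with chimeric NR-Gal4 and GAL4-UAS reporter units, dosed 24 h. Reporter mRNA quantified by RT-PCR, fluorescent labeling, HpaI digestion and capillary electrophoresis; gain-of-signal fit versus DMSO.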

Read-out in test [3]: E-selectin (Homo sapiens) (UniProt P16581)
The test is described as follows: BSK_3C_Eselectin: BioMAP Diversity Plus: 3C Assay for Eselectin Biomarker Activity (AID 2283015).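 As to outcome: cell surface E-selectin protein quantified by ELISA 24 h after dosing.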 The settings on record: primary human endothelial cells (HUVEC); actives raise or lower the signal. A digest of the protocol: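 Primary human umbilical vein endothelial cells (3C system), read 24 h after compound addition; E-selectin measured by ELISA. Bidirectional curve fitting against DMSO baseline; cytotoxicity by parallel SRB total-protein staining.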

Read-out in test [4]: Interleukin-1 alpha (IL1a), IL1A (gene 3552)
Description: BSK_BE3C_IL1a: BioMAP Diversity Plus: BE3C Assay for Interleukin-1 alpha (IL1a) Biomarker Activity (AID 2283016). The settings on record: primary human bronchial epithelial cells; actives raise or lower the signal. Summed up:
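Measured in human lung primary bronchial epithelial cells: IL-1a by ELISA at 24 h after dosing, with bidirectional fitting against DMSO.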

Read-out in test [5]: Monocyte Chemoattractant Protein-1 (MCP1), CCL2 (gene 6347)
Description: BSK_3C_MCP1: BioMAP Diversity Plus: 3C Assay for Monocyte Chemoattractant Protein-1 (MCP1) Biomarker Activity (AID 2283017). The settings on record: primary human endothelial cells (HUVEC); actives raise or lower the signal. Summed up:
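Human umbilical vein endothelial cells (3C system) exposed to chemicals for 24 h; MCP-1 quantified by ELISA against the DMSO baseline with bidirectional fitting, and parallel SRB staining used to assess cytotoxicity.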

Read-out in test [6]: Monocyte Chemoattractant Protein-1 (MCP1), CCL2 (gene 6347)
The test is described as follows: BSK_4H_MCP1: BioMAP Diversity Plus: 4H Assay for Monocyte Chemoattractant Protein-1 (MCP1) Biomarker Activity (AID 2283018). The settings on record: primary human endothelial cells (HUVEC); actives raise or lower the signal. Summed up: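 Primary human umbilical vein endothelium is exposed to chemical for 24 h before MCP-1 is assayed by ELISA. Concentration-response fitted bidirectionally relative to DMSO.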

Read-out in test [7]: Human Leukocyte Antigen - DR isotype (HLADR), HLA-DRA (gene 3122)
The test is described as follows: BSK_3C_HLADR: BioMAP Diversity Plus: 3C Assay for Human Leukocyte Antigen - DR isotype (HLADR) Biomarker Activity (AID 2283019). To be noted: primary human endothelial cells (HUVEC); actives raise or lower the signal. A digest of the protocol: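 HUVEC monoculture, HLA-DR measured by ELISA 24 h after chemical dosing. Fitted bidirectionally against DMSO baseline; parallel SRB staining assessed cytotoxicity, with 3C proliferation read by SRB at 48 h.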

Read-out in test [8]: Interleukin-8 (IL8), CXCL8 (gene 3576)
The test is described as follows: BSK_3C_IL8: BioMAP Diversity Plus: 3C Assay for Interleukin-8 (IL8) Biomarker Activity (AID 2283020). To be noted: primary human endothelial cells (HUVEC); actives raise or lower the signal. A digest of the protocol:
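Using DMSO-treated wells as the baseline, bidirectional curve fitting was applied to ELISA-measured IL-8 from human umbilical vein endothelial cultures sampled 24 h after compound addition.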

Read-out in test [9]: Monokine induced gamma interferon (MIG), CXCL9 (gene 4283)
Description: BSK_3C_MIG: BioMAP Diversity Plus: 3C Assay for Monokine induced gamma interferon (MIG) Biomarker Activity (AID 2283021).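 As to AC50: MIG protein level measured by immunoassay in the treated endothelial cultures.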 The settings on record: primary human endothelial cells (HUVEC); actives raise or lower the signal. A digest of the protocol: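 ELISA-measured MIG in dosed HUVEC 3C cultures at 24 h, analysed by bidirectional fitting with DMSO defining baseline activity.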

A short description of test [10]: BSK_3C_SRB: Viability Assessment in the BioMAP Diversity Plus: 3C Assay (AID 2283023).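 Also: fitted both ways against DMSO so a hit may be signal rise or drop.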 To be noted: primary human endothelial cells (HUVEC). Summed up: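 Human umbilical vein endothelial cells in the 3C system, treated 24 h. Total protein measured by 0.1% sulforhodamine B staining after 10% TCA fixation, read at 560 nm; bidirectional fit versus DMSO.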
Read-out in test [11]: Matrix Metallopeptidase 1 (MMP1), MMP1 (gene 4312)
Description: BSK_BE3C_MMP1: BioMAP Diversity Plus: BE3C Assay for Matrix Metallopeptidase 1 (MMP1) Biomarker Activity (AID 2283024). To be noted: primary human bronchial epithelial cells; actives raise or lower the signal. A digest of the protocol: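 In this multiplexed primary-cell system, human bronchial epithelium received chemicals for 24 h before an ELISA for MMP1. Values reflect bidirectional fits normalised to the DMSO baseline.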

Test [12] is described as follows: BSK_3C_Vis: BioMAP Diversity Plus: 3C Assay for Morphology Visualization (AID 2283025).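 Also: light microscopy image of cell morphology used as background control; fitted both ways so gain or loss versus DMSO counts.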 The settings on record: primary human endothelial cells (HUVEC). Summed up:
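Light-microscopy morphology readout, 24 h exposure, human primary umbilical vein endothelium; analysed relative to DMSO with bidirectional fitting.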

Read-out in test [13]: Pselectin, SELP (gene 6403)
Description: BSK_4H_Pselectin: BioMAP Diversity Plus: 4H Assay for Pselectin Biomarker Activity (AID 2283026). To be noted: primary human endothelial cells (HUVEC); actives raise or lower the signal. A digest of the protocol: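 Bidirectional fits against DMSO gave the endpoint. Cells: primary human umbilical vein endothelium, chemical-treated for 24 h before ELISA detection of P-selectin.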

Test [14] in a line: BSK_4H_SRB: Viability Assessment in the BioMAP Diversity Plus: 4H Assay (AID 2283027).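 Also: cells exposed to compound for 24 h before staining.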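 As to AC50: curves fitted both ways versus DMSO so AC50 may be loss or gain.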 To be noted: primary human endothelial cells (HUVEC). A digest of the protocol:
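Cytotoxicity readout: sulforhodamine B (0.1%) staining of total protein after 10% TCA fixation, measured at 560 nm in human umbilical vein endothelium at 24 h. DMSO set the baseline; fitting was bidirectional.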

Test [15] is described as follows: BSK_BE3C_SRB: Viability Assessment in the BioMAP Diversity Plus: BE3C Assay (AID 2283028).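 As to AC50: fitted both ways so AC50 may mark signal gain or loss versus DMSO.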 The settings on record: primary human bronchial epithelial cells. Summed up: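 Human bronchial epithelial primary cells in confluent culture, 24 h after chemical dosing; total protein by 0.1% SRB staining after 10% TCA fixation, read at 560 nm. Bidirectional fitting versus DMSO baseline.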

Read-out in test [16]: Thrombomodulin, THBD (gene 7056)
Description: BSK_3C_Thrombomodulin: BioMAP Diversity Plus: 3C Assay for Thrombomodulin Biomarker Activity (AID 2283029). The settings on record: primary human endothelial cells (HUVEC); actives raise or lower the signal. Summed up:
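In a multiplexed primary-cell system, human umbilical vein endothelium received chemical and was assayed 24 h later for thrombomodulin by ELISA. Parallel cultures were SRB-stained (0.1% SRB after 10% TCA fixation, read at 560 nm) to flag cytotoxicity.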

Read-out in test [17]: Urokinase-type plasminogen activator receptor (uPAR), PLAUR (gene 5329)
Description: BSK_4H_uPAR: BioMAP Diversity Plus: 4H Assay for Urokinase-type plasminogen activator receptor (uPAR) Biomarker Activity (AID 2283030). To be noted: primary human endothelial cells (HUVEC); actives raise or lower the signal. Summed up:
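Human umbilical vein endothelial cells in the 4H system, 24 h after chemical dosing. Cell-surface uPAR measured by ELISA, fitted in both directions versus DMSO; cytotoxicity checked by SRB total protein in parallel cultures.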

Read-out in test [18]: Vascular endothelial growth factor receptor 2 (Homo sapiens) (UniProt P35968)
Description: BSK_4H_VEGFRII: BioMAP Diversity Plus: 4H Assay for Vascular endothelial growth factor receptor 2 (VEGFR2) Biomarker Activity (AID 2283031).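 As to AC50: cell-surface VEGFR2 protein level quantified by ELISA.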 To be noted: primary human endothelial cells (HUVEC); actives raise or lower the signal. A digest of the protocol: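 Primary human umbilical vein endothelial cells (4H system), 24 h exposure; cell-surface VEGFR2 measured by ELISA. Bidirectional fitting versus DMSO; cytotoxicity checked in parallel by SRB total-protein staining.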

Read-out in test [19]: Human Leukocyte Antigen - DR isotype (HLADR), HLA-DRA (gene 3122)
The test is described as follows: BSK_BE3C_HLADR: BioMAP Diversity Plus: BE3C Assay for Human Leukocyte Antigen - DR isotype (HLADR) Biomarker Activity (AID 2283032). The settings on record: primary human bronchial epithelial cells; actives raise or lower the signal. Summed up:
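BioMAP BE3C format: human bronchial epithelium, 24 h compound treatment, ELISA detection of HLA-DR, with bidirectional analysis relative to DMSO.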

Test [20] addresses human Vitamin D Receptor (VDR), VDR (gene 7421) (UniProt P11473). Description: ATG_VDR_TRANS: Attagene TRANS-FACTORIAL HepG2 Assay for human Vitamin D Receptor (VDR) (AID 2283022; active = hit-call score of the fitted dose curve at least 0.9, where 1 is the maximum). Summed up: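 HepG2 cells were transiently transfected with GAL4-UAS reporter units and a chimeric VDR-Gal4 construct, then dosed for 24 hours. Reporter mRNA was quantified by RT-PCR, fluorescent labeling, HpaI digestion and capillary electrophoresis; gain of signal analysed vs DMSO.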

Chain of human Thyroid Receptor alpha (THRa1), THRA (gene 7067) (P10827 whole entry, looked up, the tested form may be a part): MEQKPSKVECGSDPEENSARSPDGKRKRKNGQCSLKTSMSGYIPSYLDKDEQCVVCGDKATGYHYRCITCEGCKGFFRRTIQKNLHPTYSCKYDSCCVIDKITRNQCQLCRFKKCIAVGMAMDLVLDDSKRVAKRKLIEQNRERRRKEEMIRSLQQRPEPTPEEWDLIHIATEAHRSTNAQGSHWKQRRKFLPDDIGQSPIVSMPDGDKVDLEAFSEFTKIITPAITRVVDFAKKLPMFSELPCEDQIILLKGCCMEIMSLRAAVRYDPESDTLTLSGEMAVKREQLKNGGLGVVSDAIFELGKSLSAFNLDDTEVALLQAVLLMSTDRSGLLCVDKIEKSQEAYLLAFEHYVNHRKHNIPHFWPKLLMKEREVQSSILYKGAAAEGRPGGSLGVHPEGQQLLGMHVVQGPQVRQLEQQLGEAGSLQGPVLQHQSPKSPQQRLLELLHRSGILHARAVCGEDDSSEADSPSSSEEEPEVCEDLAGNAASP
Chain of human Vitamin D Receptor (VDR), VDR (gene 7421) (P11473 whole entry, looked up, the tested form may be a part): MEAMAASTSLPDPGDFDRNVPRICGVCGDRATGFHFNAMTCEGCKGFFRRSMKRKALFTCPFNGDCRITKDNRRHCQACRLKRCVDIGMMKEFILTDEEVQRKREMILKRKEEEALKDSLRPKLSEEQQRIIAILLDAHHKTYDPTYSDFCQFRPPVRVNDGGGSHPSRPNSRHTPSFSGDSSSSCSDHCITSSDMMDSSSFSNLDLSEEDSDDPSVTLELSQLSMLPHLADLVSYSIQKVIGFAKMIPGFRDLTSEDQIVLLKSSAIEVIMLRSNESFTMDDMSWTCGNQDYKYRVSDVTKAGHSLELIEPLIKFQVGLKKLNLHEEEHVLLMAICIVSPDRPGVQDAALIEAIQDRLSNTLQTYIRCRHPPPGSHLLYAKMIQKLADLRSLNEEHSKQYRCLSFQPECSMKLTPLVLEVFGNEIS
Chain of human Retinoid X Receptor beta (RXRb), RXRB (gene 6257) (P28702 whole entry, looked up, the tested form may be a part): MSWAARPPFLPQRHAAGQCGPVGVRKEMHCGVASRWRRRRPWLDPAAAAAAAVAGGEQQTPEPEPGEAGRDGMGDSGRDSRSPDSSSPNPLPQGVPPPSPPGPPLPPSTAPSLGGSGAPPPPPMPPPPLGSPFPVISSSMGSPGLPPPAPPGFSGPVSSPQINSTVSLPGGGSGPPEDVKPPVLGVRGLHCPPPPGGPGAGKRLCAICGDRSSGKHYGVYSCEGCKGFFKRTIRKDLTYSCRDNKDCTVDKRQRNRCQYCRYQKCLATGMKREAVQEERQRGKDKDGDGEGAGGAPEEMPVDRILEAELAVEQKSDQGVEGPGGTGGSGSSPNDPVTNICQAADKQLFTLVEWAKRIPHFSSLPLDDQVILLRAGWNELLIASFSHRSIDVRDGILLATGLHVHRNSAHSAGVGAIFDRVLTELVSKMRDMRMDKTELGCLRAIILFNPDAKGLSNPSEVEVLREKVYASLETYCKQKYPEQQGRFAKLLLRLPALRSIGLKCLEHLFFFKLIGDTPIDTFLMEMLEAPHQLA
Chain of E-selectin (Homo sapiens) (P16581 whole entry, looked up): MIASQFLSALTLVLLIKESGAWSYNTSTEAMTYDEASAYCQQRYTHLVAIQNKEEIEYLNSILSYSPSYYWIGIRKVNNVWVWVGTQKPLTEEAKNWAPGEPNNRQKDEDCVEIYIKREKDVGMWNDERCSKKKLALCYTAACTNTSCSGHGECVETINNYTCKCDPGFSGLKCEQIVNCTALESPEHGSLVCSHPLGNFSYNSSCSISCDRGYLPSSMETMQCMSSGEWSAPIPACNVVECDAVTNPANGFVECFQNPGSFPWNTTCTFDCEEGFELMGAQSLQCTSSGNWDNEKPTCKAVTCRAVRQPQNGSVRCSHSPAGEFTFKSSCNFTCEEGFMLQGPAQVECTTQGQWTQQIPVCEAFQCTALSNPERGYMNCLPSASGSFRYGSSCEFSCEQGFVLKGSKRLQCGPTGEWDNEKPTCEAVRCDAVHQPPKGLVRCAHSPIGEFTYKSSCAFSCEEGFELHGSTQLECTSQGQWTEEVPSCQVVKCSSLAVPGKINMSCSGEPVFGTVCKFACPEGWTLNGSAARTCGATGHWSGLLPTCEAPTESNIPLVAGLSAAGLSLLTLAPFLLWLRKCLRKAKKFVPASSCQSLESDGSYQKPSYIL

Turning to `CCCCCc1ccc(O)cc1`, the AC50 was 33.4 µM (active) in [1]; 13.5 µM (active) in test [3]; 23.8 µM (active) in [4]; 20 µM (active) in test [5]; 9.34 µM (active) in [6]; 11.6 µM (active) in test [7]. For the same compound, the half-maximal activity concentration (AC50) in test [8] is 11.3 µM (active); in test [9] it was 34.6 µM (active); in test [10], 14.5 µM (active); in test [11], 30.2 µM (active); in test [12] it was 12.1 µM (active); in test [13] it was 13.3 µM (active). In addition, the AC50 in test [14] was 15.8 µM (active); in [15], 26 µM (active); in test [16] it was 11.7 µM (active); in [17], 20 µM (active); in test [19], 27.2 µM (active). The compound was called inactive in test [2] and in [18].

Regarding `Oc1cccc2c(O)cccc12`, the call in test [1], in test [2] and in test [20] was inactive.

As to `CCCCCCCCC1CCC(=O)O1` (configuration not stated), the outcome in [1], in test [2] and in test [20] was inactive.

For the compound `O=C(Nc1cccc([N+](=O)[O-])c1)c1cc2ccccc2cc1O`, the compound was classed as inactive in test [1] and in test [20]. In test [2], the AC50 is 17.5 µM (active).

In the case of `O=C(CCCN1CCC(O)(c2ccc(Cl)cc2)CC1)c1ccc(F)cc1`, the call in [1], in [2], in [3], in test [4], in test [5] and in test [6] was inactive. Further, the result in test [7], in test [9], in [11], in test [13], in test [15] and in [16] was inactive. The result in test [18] and in test [19] was inactive. For the same compound, the half-maximal activity concentration (AC50) in [8] was 9.25 µM (active); in test [10], 17.4 µM (active); in test [12], 9.8 µM (active); in test [17], 10.9 µM (active).

With `CCCCCCCCCCCCCC[n+]1ccccc1`, the compound was classed as inactive in test [1], in test [2] and in test [20].

Consider `C=COC(=O)C(C)(C)CCCCCC`, for which the AC50 in test [1] is 62 µM (active); in test [3], 32.7 µM (active); in test [4] it was 34.9 µM (active); in [5], 31.3 µM (active); in [6] it was 20 µM (active); in [7], 33.6 µM (active). For the same compound, the AC50 in [8] is 30.2 µM (active); in test [9] it was 33.9 µM (active); in test [10], 34.6 µM (active); in [11], 3.97 µM (active); in [12], 37.8 µM (active); in test [13], 32.4 µM (active). The concentration at half-maximal activity (AC50) in test [16] was 20 µM (active); in test [17], 32.6 µM (active); in test [18] it was 25.6 µM (active); in [19] it was 24.8 µM (active). For the same compound, the compound was called inactive in test [2] and in [15].

With `C[N+](C)(CCCNS(=O)(=O)CCC(F)(F)C(F)(F)C(F)(F)C(F)(F)C(F)(F)C(F)(F)F)CC(=O)[O-]`, the outcome in test [1], in test [2] and in [20] was inactive.

For `Cc1ccc(N=Nc2c(O)ccc3ccccc23)c(C)c1`, the outcome in [1], in test [2], in test [3], in test [4], in test [5] and in [6] was inactive. Moreover, the result in [8], in [9], in [10], in test [11], in test [13] and in [14] was inactive. Moreover, the result in [15], in test [16], in [17] and in test [18] was inactive. In addition, the results for the AC50 in test [7], in test [12] and in test [19] were 14.8 µM (active), 19.9 µM (active) and 10 µM (active), respectively.

Regarding `CC1CNCC(C)O1` (configuration not stated), the compound was called inactive in test [1], in [2] and in test [20].
